Screens: PubChem, Broad Institute
Mot1-301 SUMO – yeast Mot1-301 growth rescue at high temperature, primary screen, SUMOylation pathway inhibitor project, S. cerevisiae, ATP luminescence, 38.5C; S. cerevisiae Mot1-301 growth rescue; percent above DMSO median, 100 means doubled; growth rescue, % at 18.8 µM; 1% of 320,000 active; AID 2716, 2010;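 active means every valid replicate shows activation above 250% relative to neutral control wells; inactive means the rest, any valid replicate at or below 250%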
Glyco luc inh – increase of ERlucT glycosylation luciferase signal, primary screen, N-linked glycosylation inhibitor project, D54 ERlucT cells, luminescence, set 2; D54 ERlucT glycosylation luciferase reporter, 24 h; percent of 100 nM tunicamycin response; 0.23% of 360,000 active; reporter increase, % at 12.5 µM;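 active means mean luciferase reporter signal, scaled so untreated is 0 and the glycosylation-blocking control 100, at or above a set limit in every replicate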;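 further: luciferase carries N-glycosylation sites so blocking glycosylation raises the light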
ALR inh – inhibitors of human ALR sulfhydryl oxidase, primary screen, biochemical, H2O2 detection, HRP-luminol luminescence, single point | inhibition, % (concentration not given with the values) | FAD-linked sulfhydryl oxidase ALR (Homo sapiens), P55789 | purified ALR, DTT oxidation | 3.8% of 290,000 active;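 active means mean replicate inhibition above about 79%, with every replicate also reaching it, limit read from the data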
Target sequence (P55789 whole entry, looked up): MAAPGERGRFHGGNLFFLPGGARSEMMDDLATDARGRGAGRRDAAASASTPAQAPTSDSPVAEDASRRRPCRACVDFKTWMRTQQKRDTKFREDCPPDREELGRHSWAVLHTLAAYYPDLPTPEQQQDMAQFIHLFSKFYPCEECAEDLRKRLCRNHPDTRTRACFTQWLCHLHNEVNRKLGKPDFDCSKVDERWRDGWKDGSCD
Casp6 inh – human caspase-6 inhibitors, primary screen, biochemical, VEID-R110 fluorescence, single point, set 2; purified caspase-6, Z-VEID-R110 cleavage fluorescence; inhibition, % at 12.5 µM; 0.53% of 350,000 active;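 active means mean inhibition across replicates at least about 35%, with every replicate also reaching that limit, limit read from the data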
Target sequence (P55212 24-179 limits assumed): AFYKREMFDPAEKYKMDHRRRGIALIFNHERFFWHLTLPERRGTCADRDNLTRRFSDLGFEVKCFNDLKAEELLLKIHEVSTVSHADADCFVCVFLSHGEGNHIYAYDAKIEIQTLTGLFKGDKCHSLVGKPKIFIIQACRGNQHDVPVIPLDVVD
Target sequence (P55212 194-293 limits assumed): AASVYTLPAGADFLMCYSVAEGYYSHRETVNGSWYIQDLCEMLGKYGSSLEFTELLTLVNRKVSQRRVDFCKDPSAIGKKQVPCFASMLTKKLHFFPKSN
CDK5 inh – inhibitors of human CDK5/p35 kinase, primary screen, biochemical, single concentration; 0.01% of 330,000 active; Recombinant CDK5/p35, ADP-Glo luminescence, 60 min; inhibition, % at 10 µM; AID 488839, 2010;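 active means highest replicate inhibition of at least 50% and at least 75% of replicates reaching 50%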
NSD2 inh – NSD2 histone methyltransferase inhibitors, primary screen, biochemical, AlphaScreen, single concentration, set 2. AID 743445, 2014. Histone-lysine N-methyltransferase NSD2 (Homo sapiens), O96028. NSD2 peptide methylation, 120 min. inhibition, % at 12.5 µM. 0.54% of 310,000 active; in the data active means inhibition above about 50%
Large screens that a line does not name were inactive. Hits are enriched below; roughly 3.9% of the tested compounds scored in any of these assays.

O=C(CNCc1ccco1)Nc1ccc(N2CCCCCC2)cc1	ALR inh 98.9
Cn1c(=O)n(C)c2cc(S(=O)(=O)Nc3ccccc3)ccc21	none
COc1cccc(N2C(=O)CC(N3CCc4ccccc43)C2=O)c1 (stereo unspecified)	ALR inh 90.0 (no result: Casp6 inh)
Cc1cc(C(=O)CSc2nc3ccccc3c(=O)[nH]2)c(C)n1C	ALR inh 98 (no result: Casp6 inh)
O=C(NCCCN1CCOCC1)c1cc(-c2ccc(Br)cc2)on1	none (no result: ALR inh, Casp6 inh)
O=C(N/C(=C\c1cccs1)C(=O)N1CCCCCC1)c1ccccc1	Mot1-301 SUMO 312.4
COCCNC(=O)C(c1cccs1)N(CCc1ccccc1)C(=O)Cn1nnc2ccccc21 (stereo unspecified)	none (no result: Casp6 inh)
CCc1ccc(NC(=O)CSc2nc(=O)n(CCN(C)C)c3c2CCCC3)cc1	ALR inh 99 (no result: NSD2 inh)
Cc1oc(-c2ccc(Cl)cc2)nc1CSCC(=O)NC1CCN(Cc2ccccc2)CC1	ALR inh 98 (no result: NSD2 inh)
c1ccc2c(-c3nc4ccccc4[nH]3)cccc2c1	Glyco luc inh 28.4 (no result: Mot1-301 SUMO, ALR inh, CDK5 inh)
COc1ccc(N2CCN(c3ccc(N)cc3C#N)CC2)cc1	ALR inh 86 (no result: Casp6 inh)
COc1ccccc1-c1cnc2c(c1)C(=O)N([C@@H](C)CO)C[C@@H](C)[C@H](CN(C)Cc1ccncc1)O2	none (no result: Mot1-301 SUMO, Glyco luc inh, ALR inh, CDK5 inh, NSD2 inh)
NCCSc1c(-c2ccccc2)[nH]c2ccccc12	ALR inh 97 (no result: NSD2 inh)
Cc1ccc(NC(=O)CN(C)C(=O)c2cccc(S(=O)(=O)NCc3ccccc3)c2)cc1	none
CCCC(=O)N1CCC2(CC1)CN(C(=O)Nc1c(C)noc1C)[C@@H](CO)c1c2c2ccc(OC)cc2n1C	none (no result: Mot1-301 SUMO, Glyco luc inh, ALR inh, CDK5 inh, NSD2 inh)
CCOC(=O)c1c(N)sc2c(O)c(Br)ccc12	ALR inh 98 (no result: Casp6 inh)
COc1ccc(S(=O)(=O)N2CCN(C(=O)COc3ccc4c(C)cc(=O)oc4c3)CC2)cc1	none (no result: Glyco luc inh, ALR inh, Casp6 inh, CDK5 inh)
CCOC(=O)N1CCC(NC(=O)CS(=O)Cc2nc(-c3ccc(Cl)cc3)oc2C)CC1 (stereo unspecified)	ALR inh 99
Oc1ccc(/C=N/N2CCCCC2)c(O)c1	ALR inh 98
O=C(N[C@H]1CC[C@H](CCNC(=O)C2CCCCC2)O[C@H]1CO)c1ccncc1	none (no result: Mot1-301 SUMO, Glyco luc inh, ALR inh, CDK5 inh, NSD2 inh)
CC(=O)CSc1ncnc2sc3c(c12)CCC3	ALR inh 94
C=CCOc1cccn2c(N(C=O)Cc3ccccc3)c(CC)nc12	Casp6 inh 37 (no result: Mot1-301 SUMO, ALR inh, CDK5 inh)
CCOc1ccccc1C(=O)Oc1ccc2ccc(O)cc2c1	none (no result: Mot1-301 SUMO, Glyco luc inh, ALR inh, Casp6 inh, CDK5 inh)
Cc1cc2n(n1)C(c1sccc1C)Nc1ccccc1-2 (stereo unspecified)	ALR inh 91 (no result: Casp6 inh)
COCC(=O)N1[C@H](C#N)[C@@H](c2ccccc2-c2cccc(F)c2)[C@@H]1CO	none (no result: Mot1-301 SUMO, Glyco luc inh, ALR inh, CDK5 inh, NSD2 inh)
O=C(O)C1Nc2c(O)cccc2C2C=CCC12 (stereo unspecified)	Casp6 inh 92
CC(=O)Nc1cccc2cc(S(=O)(=O)O)ccc12	Casp6 inh 44 (no result: Mot1-301 SUMO, ALR inh, CDK5 inh)
O=C(Nc1ccccc1C(F)(F)F)NC1(C(=O)N2CCOCC2)CCCCC1	Casp6 inh 86 (no result: Mot1-301 SUMO, ALR inh, NSD2 inh)
Oc1[nH]c2ccccc2c1C=NCC1CCCO1 (stereo unspecified)	ALR inh 98.2 (no result: Casp6 inh)
CCN(CC)CCCN1C(=O)c2oc3ccccc3c(=O)c2C1c1cccc(OC)c1OC (stereo unspecified)	none (no result: Casp6 inh)
O=C(CCCN1CCC(O)(c2ccc(Br)cc2)CC1)c1ccc(F)cc1	none (no result: NSD2 inh)
CCOC(=O)COn1c(=O)c(=O)n(O)c2ccccc21	ALR inh 99.6 (no result: Casp6 inh)
CN(C)CCNC(=O)c1cccc(S(=O)(=O)Nc2ccccc2F)c1	Casp6 inh 49
CC(C)(C)c1ccc(C(=O)Nc2nnc(SCC(=O)NCC3CCCO3)s2)cc1 (stereo unspecified)	none
Cc1ccc(NC(=O)C2CCCN2C(=O)OCc2ccccc2)c(O)c1 (stereo unspecified)	ALR inh 86
O=C1C(Cl)=C(NCC2CCCO2)C(=O)N1C1CCCCC1 (stereo unspecified)	ALR inh 98 (no result: Casp6 inh, NSD2 inh)
O=C(c1ccncc1)N1CC(=O)N2[C@H](C1)[C@@H](c1ccc(-c3ccccc3F)cc1)[C@@H]2CO	none (no result: Mot1-301 SUMO, Glyco luc inh, ALR inh, CDK5 inh, NSD2 inh)
C[C@@H]1CN([C@@H](C)CO)C(=O)c2cc(NC(=O)CCC(F)(F)F)ccc2O[C@@H](C)CCCCO[C@H]1CN(C)S(=O)(=O)c1cn(C)cn1	none (no result: Mot1-301 SUMO, Glyco luc inh, ALR inh, CDK5 inh, NSD2 inh)
Cc1nc2cc(C(=O)NCCN3CCOCC3)ccc2n1-c1ccc(F)cc1F	none (no result: ALR inh, Casp6 inh, NSD2 inh)
COCCN1Cc2cccc(C(=O)N3CCN(c4ccccc4)CC3)c2C1=O	ALR inh 94.8 (no result: Casp6 inh)
O=C(COC(=O)c1ccccc1C(=O)c1ccc(Cl)cc1)NCc1ccccc1	none
COc1ccc(N/N=C(\C#N)C(N)=O)cc1	ALR inh 98
C[C@@H](C(=O)N(C)C[C@H]1OCc2ccccc2-c2ccccc2C(=O)N([C@@H](C)CO)C[C@@H]1C)c1ccccc1	none (no result: Mot1-301 SUMO, Glyco luc inh, ALR inh, CDK5 inh, NSD2 inh)
CN(C)CCn1c2c(c(SCC(=O)Nc3cccc4ccccc34)nc1=O)CCCC2	none
Cn1cnc2nc[nH]c2c1=S	none (no result: Mot1-301 SUMO, ALR inh)
Cc1oc(-c2ccc(F)cc2)cc1-c1nn2c(-c3ccoc3C)nnc2s1	ALR inh 97 (no result: Mot1-301 SUMO, Casp6 inh, NSD2 inh)
COc1ccc(/C=N/N=C2/NC(=O)C(CC(=O)O)S2)cc1OCc1ccccc1Cl (stereo unspecified)	ALR inh 92 (no result: Casp6 inh)
C[C@@H]1CN([C@@H](C)CO)C(=O)c2cc(NC(=O)Cn3cnnn3)ccc2O[C@@H]1CN(C)Cc1ccc(C(=O)O)cc1	none (no result: Mot1-301 SUMO, Glyco luc inh, ALR inh, CDK5 inh, NSD2 inh)
CS(=O)(=O)c1ccc(C(=O)OC2CCOC2=O)cc1[N+](=O)[O-] (stereo unspecified)	ALR inh 94
CCOC(=O)c1csc(CCNC(=O)c2ccccc2)n1	none (no result: Mot1-301 SUMO, ALR inh, CDK5 inh)
Cc1noc(C)c1NC(=O)Nc1ccc2c(c1)C(=O)N([C@H](C)CO)C[C@H](C)[C@H](CN(C)S(=O)(=O)c1ccc(Cl)cc1)OCCCC[C@H](C)O2	none (no result: Mot1-301 SUMO, Glyco luc inh, ALR inh, CDK5 inh, NSD2 inh)
CC(C)n1cnc2cc(NC(=O)c3ccco3)ccc21	none
